# Laboratory results published in PubChem BioAssay (Tox21).
# Activity calls are given as the source filed them. Calls come from the whole dose curve; as a rule, active = well fitted curve in the direction sought with a large enough effect in the repeat runs; inconclusive = weak or mixed curves; inactive = flat fitted curve, though single readings scatter.
# Experiment: qHTS assay to test for compound auto fluorescence at 535 nm (green) in HEK293 cells (AID 720680)
# Conditions: green autofluorescence 485/535 nm; series mostly up to 91.3 µM
row,Compound,outcome
1,Nc1ccccc1C(=O)O,inactive
2,Nc1ccc(Br)cc1,inactive
3,CON(C)C(=O)Nc1ccc(Cl)c(Cl)c1,inactive
4,O=c1n(Cl)c(=O)n(Cl)c(=O)n1Cl,inactive
5,Cc1ccc([N+](=O)[O-])cc1C,inactive
6,O=S(=O)(c1ccc(Cl)cc1)c1cc(Cl)c(Cl)cc1Cl,inactive
7,CCC[CH2][Sn]([Cl])([Cl])[Cl],inactive
8,NCC(O)c1ccc(O)cc1 (configuration not stated),inactive
9,Cc1ccc(N)cc1Cl,inactive
10,Cc1[nH]c(=O)n(C(C)(C)C)c(=O)c1Cl,inactive
11,CCOP(OCC)OCC,inactive
12,[O-][Cl+2]([O-])O,inactive
13,C1CC2OC2CC1C1CO1 (configuration not stated),inactive
14,CCc1cccc(C)c1N(C(=O)CCl)C(C)COC (configuration not stated),inactive
15,CN1C(=O)CN=C(c2ccccc2)c2cc(Cl)ccc21,inactive
16,BrCCBr,inactive
17,CCC[N+](=O)[O-],inactive
18,Cc1cc(-c2cc(C)c(N)c(C)c2)cc(C)c1N,inactive

row,Compound,outcome
1,CCC(C)(CC)c1cc(NC(=O)c2c(OC)cccc2OC)on1,inactive
2,C1CN2CCN1CC2,inactive
3,CCNc1nc(NC(C)C)nc(SC)n1,inactive
4,CC1OC(C)OC(C)O1 (configuration not stated),inactive
5,COc1ccc2c3c1O[C@H]1[C@@H](O)C=C[C@H]4[C@@H](C2)N(C)CC[C@@]341,inactive
6,Cc1cccc([N+](=O)[O-])c1,inactive
7,O=c1ccc(=O)[nH][nH]1,inactive
8,OC(O)C(Cl)(Cl)Cl,inactive
9,CCCN(CCC)c1c([N+](=O)[O-])cc(C(F)(F)F)cc1[N+](=O)[O-],inactive
10,CCCCOC(=O)c1ccccc1C(=O)OCCCC,inactive
11,CCC12COCN1COC2,inactive
12,CN=C=S,inactive
13,ClCCBr,inactive
14,CC(C)OC(=O)Nc1ccccc1,inactive
15,C[C@]12CC[C@H]3[C@@H](CC[C@@]45O[C@@H]4C(O)=C(C#N)C[C@]35C)[C@@H]1CC[C@@H]2O,inactive
16,CC(C)OC(=O)Nc1cccc(Cl)c1,inactive
17,CC(C)NC(=O)N1CC(=O)N(c2cc(Cl)cc(Cl)c2)C1=O,inactive
18,OCCN(CCO)CCO,inactive

# Experiment: qHTS assay to test for compound auto fluorescence at 460 nm (blue) in HEK293 cell free culture (AID 720681)
# Conditions: cell-free medium, autofluorescence 405/460 nm (blue); series mostly up to 91.3 µM
# In short: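 Compounds were added to cell-free DMEM with 10% FBS and fluorescence read directly. The blue channel used 405 nm excitation and 460 nm emission, with triamterene as the reference fluorophore.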
row,Compound,outcome
1,Nc1ccccc1C(=O)O,inactive
2,Nc1ccc(Br)cc1,inactive
3,CON(C)C(=O)Nc1ccc(Cl)c(Cl)c1,inactive
4,O=c1n(Cl)c(=O)n(Cl)c(=O)n1Cl,inactive
5,Cc1ccc([N+](=O)[O-])cc1C,inactive
6,O=S(=O)(c1ccc(Cl)cc1)c1cc(Cl)c(Cl)cc1Cl,inactive
7,CCC[CH2][Sn]([Cl])([Cl])[Cl],inactive
8,NCC(O)c1ccc(O)cc1 (configuration not stated),inactive
9,Cc1ccc(N)cc1Cl,inactive
10,Cc1[nH]c(=O)n(C(C)(C)C)c(=O)c1Cl,inactive
11,CCOP(OCC)OCC,inactive
12,[O-][Cl+2]([O-])O,inactive
13,C1CC2OC2CC1C1CO1 (configuration not stated),inactive
14,CCc1cccc(C)c1N(C(=O)CCl)C(C)COC (configuration not stated),inactive
15,CN1C(=O)CN=C(c2ccccc2)c2cc(Cl)ccc21,inactive
16,BrCCBr,inactive
17,CCC[N+](=O)[O-],inactive
18,Cc1cc(-c2cc(C)c(N)c(C)c2)cc(C)c1N,inactive

row,Compound,outcome
1,CCC(C)(CC)c1cc(NC(=O)c2c(OC)cccc2OC)on1,inactive
2,C1CN2CCN1CC2,inactive
3,CCNc1nc(NC(C)C)nc(SC)n1,inactive
4,CC1OC(C)OC(C)O1 (configuration not stated),inactive
5,COc1ccc2c3c1O[C@H]1[C@@H](O)C=C[C@H]4[C@@H](C2)N(C)CC[C@@]341,inactive
6,Cc1cccc([N+](=O)[O-])c1,inactive
7,O=c1ccc(=O)[nH][nH]1,inactive
8,OC(O)C(Cl)(Cl)Cl,inactive
9,CCCN(CCC)c1c([N+](=O)[O-])cc(C(F)(F)F)cc1[N+](=O)[O-],inactive
10,CCCCOC(=O)c1ccccc1C(=O)OCCCC,inactive
11,CCC12COCN1COC2,inactive
12,CN=C=S,inactive
13,ClCCBr,inactive
14,CC(C)OC(=O)Nc1ccccc1,inactive
15,C[C@]12CC[C@H]3[C@@H](CC[C@@]45O[C@@H]4C(O)=C(C#N)C[C@]35C)[C@@H]1CC[C@@H]2O,inactive
16,CC(C)OC(=O)Nc1cccc(Cl)c1,inactive
17,CC(C)NC(=O)N1CC(=O)N(c2cc(Cl)cc(Cl)c2)C1=O,inactive
18,OCCN(CCO)CCO,inactive
